Conditions in all cases: Compound concentration 20.0 uM
Assay [1] deals with Tyrosine-protein kinase ABL1 (Homo sapiens) (UniProt P00519).
Assay [2] has as its target Bromodomain-containing protein 4 (Homo sapiens) (UniProt O60885).
Assay [3] deals with Cyclin-dependent kinase 2 (Homo sapiens) (UniProt P24941).
Assay [4] has as its target Casein kinase I isoform delta (Homo sapiens) (UniProt P48730).
In assay [5] the target is Glycogen synthase kinase-3 beta (Homo sapiens) (UniProt P49841).
Assay [6] has as its target Mitogen-activated protein kinase 1 (Homo sapiens) (UniProt P28482).
Assay [7] concerns the target T1, Aurora kinase A (Homo sapiens) (UniProt O14965).
T1 sequence (whole entry): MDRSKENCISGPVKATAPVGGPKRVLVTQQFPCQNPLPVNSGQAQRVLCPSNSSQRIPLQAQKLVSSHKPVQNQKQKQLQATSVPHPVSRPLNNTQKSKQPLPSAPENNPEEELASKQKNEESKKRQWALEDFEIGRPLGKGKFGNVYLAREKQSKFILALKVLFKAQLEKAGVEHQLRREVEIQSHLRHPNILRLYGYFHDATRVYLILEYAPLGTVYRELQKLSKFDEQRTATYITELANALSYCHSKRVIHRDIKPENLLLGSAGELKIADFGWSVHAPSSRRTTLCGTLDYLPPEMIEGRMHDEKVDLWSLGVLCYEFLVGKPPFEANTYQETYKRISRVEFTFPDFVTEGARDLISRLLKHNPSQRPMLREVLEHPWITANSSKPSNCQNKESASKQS

The target of assay [8] is T2, Transcription intermediary factor 1-alpha (Homo sapiens) (UniProt O15164).
T2 sequence (whole entry): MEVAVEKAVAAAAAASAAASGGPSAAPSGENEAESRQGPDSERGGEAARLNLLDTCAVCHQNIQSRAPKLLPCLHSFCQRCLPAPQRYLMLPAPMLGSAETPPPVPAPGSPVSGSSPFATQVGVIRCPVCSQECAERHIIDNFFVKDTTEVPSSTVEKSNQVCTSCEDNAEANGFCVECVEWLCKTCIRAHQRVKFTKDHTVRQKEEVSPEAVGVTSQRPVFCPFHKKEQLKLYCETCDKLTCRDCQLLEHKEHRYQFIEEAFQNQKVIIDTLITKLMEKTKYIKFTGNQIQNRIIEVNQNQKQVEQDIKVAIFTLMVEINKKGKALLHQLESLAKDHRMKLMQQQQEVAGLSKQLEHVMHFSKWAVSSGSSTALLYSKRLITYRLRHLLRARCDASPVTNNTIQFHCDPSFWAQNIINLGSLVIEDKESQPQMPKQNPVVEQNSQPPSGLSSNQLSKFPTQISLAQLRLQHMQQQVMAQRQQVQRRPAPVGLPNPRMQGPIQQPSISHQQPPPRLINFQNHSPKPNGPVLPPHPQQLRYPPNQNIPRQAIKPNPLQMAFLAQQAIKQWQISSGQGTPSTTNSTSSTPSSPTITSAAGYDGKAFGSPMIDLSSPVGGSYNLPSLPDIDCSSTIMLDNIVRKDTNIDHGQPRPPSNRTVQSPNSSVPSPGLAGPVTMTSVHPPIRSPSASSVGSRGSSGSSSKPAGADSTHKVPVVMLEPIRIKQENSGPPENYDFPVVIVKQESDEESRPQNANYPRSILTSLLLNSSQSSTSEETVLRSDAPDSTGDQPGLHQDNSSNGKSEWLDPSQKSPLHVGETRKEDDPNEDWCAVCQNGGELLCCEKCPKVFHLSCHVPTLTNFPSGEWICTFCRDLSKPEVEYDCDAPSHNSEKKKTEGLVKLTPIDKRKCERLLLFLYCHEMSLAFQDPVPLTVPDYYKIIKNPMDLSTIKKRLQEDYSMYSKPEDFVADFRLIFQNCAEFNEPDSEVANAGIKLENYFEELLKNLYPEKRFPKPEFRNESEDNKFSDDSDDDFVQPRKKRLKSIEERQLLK

Casein kinase I isoform delta (Homo sapiens), sequence (P48730 whole entry, looked up, canonical isoform): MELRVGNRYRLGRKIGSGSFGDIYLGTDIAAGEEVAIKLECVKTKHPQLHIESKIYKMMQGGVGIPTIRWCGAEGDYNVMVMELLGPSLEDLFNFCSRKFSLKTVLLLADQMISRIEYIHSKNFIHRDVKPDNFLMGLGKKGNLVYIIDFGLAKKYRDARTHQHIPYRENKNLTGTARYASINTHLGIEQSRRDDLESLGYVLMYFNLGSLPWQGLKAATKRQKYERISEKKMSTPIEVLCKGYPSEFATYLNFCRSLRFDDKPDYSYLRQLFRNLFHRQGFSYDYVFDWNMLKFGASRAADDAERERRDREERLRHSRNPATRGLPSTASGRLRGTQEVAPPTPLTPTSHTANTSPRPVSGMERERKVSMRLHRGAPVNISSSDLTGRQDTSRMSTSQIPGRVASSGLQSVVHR
Tyrosine-protein kinase ABL1 (Homo sapiens), sequence (P00519 whole entry): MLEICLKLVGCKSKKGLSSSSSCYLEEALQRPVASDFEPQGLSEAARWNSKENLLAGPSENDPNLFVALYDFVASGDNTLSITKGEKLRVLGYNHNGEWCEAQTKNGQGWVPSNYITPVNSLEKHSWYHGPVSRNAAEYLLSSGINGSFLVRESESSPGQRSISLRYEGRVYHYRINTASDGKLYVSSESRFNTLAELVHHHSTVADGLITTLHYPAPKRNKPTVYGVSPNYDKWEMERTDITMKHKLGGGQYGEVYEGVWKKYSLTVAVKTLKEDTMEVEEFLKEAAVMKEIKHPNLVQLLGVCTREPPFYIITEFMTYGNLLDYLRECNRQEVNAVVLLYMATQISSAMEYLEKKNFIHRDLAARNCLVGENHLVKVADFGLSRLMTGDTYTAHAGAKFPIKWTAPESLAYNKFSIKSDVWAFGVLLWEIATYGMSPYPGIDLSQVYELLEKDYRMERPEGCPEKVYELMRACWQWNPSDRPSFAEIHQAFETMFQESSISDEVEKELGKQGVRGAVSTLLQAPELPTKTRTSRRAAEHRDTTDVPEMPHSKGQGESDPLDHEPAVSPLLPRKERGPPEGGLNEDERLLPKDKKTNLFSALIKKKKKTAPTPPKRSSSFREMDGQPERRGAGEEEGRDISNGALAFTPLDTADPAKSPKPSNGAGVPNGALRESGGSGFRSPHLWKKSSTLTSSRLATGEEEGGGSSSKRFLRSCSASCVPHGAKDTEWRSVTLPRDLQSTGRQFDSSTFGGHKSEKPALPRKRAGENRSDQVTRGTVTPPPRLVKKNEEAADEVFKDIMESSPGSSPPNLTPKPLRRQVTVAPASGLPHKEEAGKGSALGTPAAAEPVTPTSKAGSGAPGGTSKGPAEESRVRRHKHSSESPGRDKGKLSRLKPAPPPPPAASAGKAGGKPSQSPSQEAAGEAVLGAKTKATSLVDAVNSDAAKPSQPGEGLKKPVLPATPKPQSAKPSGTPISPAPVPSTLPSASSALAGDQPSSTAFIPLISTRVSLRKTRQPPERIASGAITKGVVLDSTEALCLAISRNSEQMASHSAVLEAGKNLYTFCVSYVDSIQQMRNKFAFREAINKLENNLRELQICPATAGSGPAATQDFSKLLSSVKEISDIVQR
Glycogen synthase kinase-3 beta (Homo sapiens), sequence (P49841 whole entry, looked up): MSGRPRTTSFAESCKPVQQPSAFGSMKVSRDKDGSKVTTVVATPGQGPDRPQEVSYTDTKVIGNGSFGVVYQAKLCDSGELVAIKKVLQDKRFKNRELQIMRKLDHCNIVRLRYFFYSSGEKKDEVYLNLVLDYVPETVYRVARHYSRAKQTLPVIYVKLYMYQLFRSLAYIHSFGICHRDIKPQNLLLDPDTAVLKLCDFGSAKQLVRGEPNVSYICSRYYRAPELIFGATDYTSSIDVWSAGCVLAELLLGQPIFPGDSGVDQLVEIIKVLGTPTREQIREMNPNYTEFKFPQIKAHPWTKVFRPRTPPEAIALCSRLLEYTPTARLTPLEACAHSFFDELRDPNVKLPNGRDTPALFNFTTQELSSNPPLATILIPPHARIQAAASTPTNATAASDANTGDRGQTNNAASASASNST
Mitogen-activated protein kinase 1 (Homo sapiens), sequence (P28482 whole entry): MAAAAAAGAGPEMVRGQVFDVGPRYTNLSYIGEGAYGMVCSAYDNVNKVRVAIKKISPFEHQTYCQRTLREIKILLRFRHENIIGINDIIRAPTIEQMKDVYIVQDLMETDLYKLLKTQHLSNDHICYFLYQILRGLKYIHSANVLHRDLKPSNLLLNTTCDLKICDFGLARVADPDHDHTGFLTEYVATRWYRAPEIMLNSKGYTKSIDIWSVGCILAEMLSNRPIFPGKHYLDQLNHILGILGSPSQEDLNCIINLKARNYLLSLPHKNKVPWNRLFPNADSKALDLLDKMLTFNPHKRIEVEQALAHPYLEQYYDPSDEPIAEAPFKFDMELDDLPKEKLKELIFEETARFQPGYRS

In general, ΔTm refers to the change in melting temperature against a reference sample. With `O=c1cc(-c2ccc(O)cc2)oc2c(CN3CCN(Cc4cccs4)CC3)c(O)cc(O)c12`, the ΔTm was 2.39 °C in assay [1]; -1.3 °C in assay [2]; 1.5 °C in assay [3]; -0.79 °C in assay [4]; 2.99 °C in assay [5]; -1.64 °C in assay [6]. Moreover, the figures for the ΔTm in assay [7] and in assay [8] were 3.95 °C and 2.2 °C, respectively.

As to `Nc1ncnc2c1ncn2[C@@H]1O[C@H](C(=O)N2CCN(CC(=O)Nc3cccc4c3CNC4=O)CC2)[C@@H](O)[C@H]1O`, the thermal shift (ΔTm) in assay [1] is 0.45 °C; in assay [2], -1.31 °C; in assay [3], -0.11 °C; in assay [4] it was 0.22 °C; in assay [5], -0.59 °C; in assay [6], 0.31 °C. For the same molecule, the ΔTm is -1.04 °C in assay [7] and -0.61 °C in assay [8].

For `Cc1ncsc1-c1ccc([C@H](C)NC(=O)[C@@H]2C[C@@H](O)CN2C(=O)[C@@H](NC(=O)CNC(=O)c2ccc(F)c(-c3ccc(N4C[C@@H](C)N(C)[C@@H](C)C4)c(NC(=O)c4c[nH]c(=O)cc4C(F)(F)F)c3)c2)C(C)(C)C)cc1`, the ΔTm was -0.64 °C in assay [1]; -6.28 °C in assay [2]; -0.94 °C in assay [3]; 0.81 °C in assay [4]; -3.51 °C in assay [5]; -15.7 °C in assay [6]. Also, the ΔTm in assay [7] is -5.35 °C; in assay [8], 1.29 °C.

For `NC(=O)C1CN(CCCCC(c2ccc(F)cc2)c2ccc(F)cc2)CCN1CC(=O)Nc1c(Cl)cc(N)cc1Cl` (stereo not drawn), the shift in melting temperature (ΔTm) in assay [1] is -3.72 °C; in assay [2], -1.03 °C; in assay [3], -3.44 °C; in assay [4] it was -5.13 °C; in assay [5], -5.78 °C; in assay [6] it was -8.93 °C. Moreover, the ΔTm in assay [7] is -8.05 °C; in assay [8] it was 4.39 °C.

`Cc1n[nH]c(C)c1Cc1sc2c(c1C(=O)N1C[C@H](O)CO1)c(=O)n(C)c(=O)n2CC(C)C`: the thermal shift (ΔTm) was 0.44 °C in assay [1]; -2.67 °C in assay [2]; 0.95 °C in assay [3]; -0.14 °C in assay [4]; -0.85 °C in assay [5]; 0.11 °C in assay [6]. The results for the ΔTm in assay [7] and in assay [8] were -1.57 °C and 0.69 °C, respectively.

As to `COC(=O)c1ccc(CN2CCC(O)(Cn3cnc4c(-c5ccc(CN)cc5)n(C)nc4c3=O)CC2)c(Cl)c1`, the ΔTm in assay [1] is 0.48 °C; in assay [2] it was -3.34 °C; in assay [3], -0.1 °C; in assay [4] it was -0.28 °C; in assay [5], -0.1 °C; in assay [6] it was 0.15 °C. In addition, the ΔTm in assay [7] is -1.56 °C; in assay [8], 2.14 °C.

Regarding `CC(C)(C)NS(=O)(=O)c1cccc2c(NC(=O)[C@H](Cc3ccccc3)NC(=O)C3CCCCC3)cccc12`, the ΔTm in assay [1] was 0.13 °C; in assay [2], 1.07 °C; in assay [3], 0.3 °C; in assay [4] it was -1.46 °C; in assay [5], -0.2 °C; in assay [6], -10.5 °C. The ΔTm in assay [7] is -2.29 °C; in assay [8], 2.01 °C.

For `CC(=O)Nc1ccc(C(=O)Nc2ccc(F)cc2N)cc1`, the shift in melting temperature (ΔTm) is 2.43 °C in assay [1]; -2.84 °C in assay [2]; -0.66 °C in assay [3]; 0.17 °C in assay [4]; -3.79 °C in assay [5]; -0.66 °C in assay [6]. Also, the thermal shift (ΔTm) in assay [7] was -2.46 °C; in assay [8], -0.15 °C.

`CC(C)(C)C1CCN(C(=O)n2ncc(C(O)(c3ccccc3)c3ccccc3)n2)CC1`: the ΔTm was -2.72 °C in assay [1]; -5.41 °C in assay [2]; -2.83 °C in assay [3]; 0.67 °C in assay [4]; -5.44 °C in assay [5]; 0.52 °C in assay [6]. In addition, the ΔTm in assay [7] is -4.85 °C; in assay [8] it was -0.34 °C.

For `C[C@@H]1CN(Cc2ncccn2)C[C@H]1c1nc2c(cnn2C2CCOCC2)c(=O)[nH]1`, the thermal shift (ΔTm) in assay [1] was 0.63 °C; in assay [2] it was -2.54 °C; in assay [3] it was 0.17 °C; in assay [4] it was -0.3 °C; in assay [5], 0.32 °C; in assay [6] it was 0.24 °C. In addition, the ΔTm in assay [7] was -2.46 °C; in assay [8], 0.61 °C.

Regarding `CN1CCN(c2cc(C(=O)Nc3ncc(SCc4cccc(C(F)(F)F)c4)s3)ccn2)CC1`, the ΔTm was 3.36 °C in assay [1]; -0.44 °C in assay [2]; -0.22 °C in assay [3]; -0.03 °C in assay [4]; 0 °C in assay [5]; -0.59 °C in assay [6]. Besides, the results for the thermal shift (ΔTm) in assay [7] and in assay [8] were 0 °C and -2.66 °C, respectively.

Consider `Cc1nc(N)c2nnn(C[C@H]3CN(Cc4nccs4)CCO3)c2n1`, for which the thermal shift (ΔTm) in assay [1] was 0.44 °C; in assay [2], -3.68 °C; in assay [3] it was -0.07 °C; in assay [4], -0.32 °C; in assay [5], -0.34 °C; in assay [6], 0.04 °C. In addition, the ΔTm in assay [7] is -1.7 °C; in assay [8], 1.36 °C.

`NC(=O)c1cnc(N[C@@H]2CCCC[C@@H]2N)nc1Nc1cccc(-n2nccn2)c1`: the thermal shift (ΔTm) in assay [1] was 3.49 °C; in assay [2] it was -1.09 °C; in assay [3] it was 5.92 °C; in assay [4], 6.3 °C; in assay [5], 5.98 °C; in assay [6], 4.33 °C. Further, the ΔTm in assay [7] was determined as 2.17 °C; in assay [8] it was 0.1 °C.

Regarding `Cc1cc(OCCCNCCC(N)=O)ccc1Cc1c(O[C@@H]2O[C@H](CO)[C@@H](O)[C@H](O)[C@H]2O)n[nH]c1C(C)C`, the thermal shift (ΔTm) was 0.54 °C in assay [1]; -1.5 °C in assay [2]; 0.03 °C in assay [3]; -0.12 °C in assay [4]; -0.7 °C in assay [5]; 0.24 °C in assay [6]. Also, the figures for the ΔTm in assay [7] and in assay [8] were -2.37 °C and -0.75 °C, respectively.

As to `Cc1cccc(Nc2ccncc2S(=O)(=O)NC(=O)NC(C)C)c1`, the ΔTm in assay [1] is 0.72 °C; in assay [2] it was -2.84 °C; in assay [3], -0.02 °C; in assay [4], -0.02 °C; in assay [5], -0.74 °C; in assay [6] it was 0.43 °C. The figures for the thermal shift (ΔTm) in assay [7] and in assay [8] were -2.33 °C and 0.72 °C, respectively.

Consider `CN(Cc1ccccc1)c1ccc2cc(C(=O)O)c(=O)oc2c1`, for which the ΔTm in assay [1] stood at 0.44 °C; in assay [2], 2.11 °C; in assay [3], 0.37 °C; in assay [4] it was 0.11 °C; in assay [5], 0 °C; in assay [6], 0.54 °C. The shift in melting temperature (ΔTm) in assay [7] was -1.09 °C; in assay [8], 0.17 °C.

With `CCC(=O)N1CCOc2c(cc(-c3cc(OC)cc(OC)c3)cc2C(=O)N[C@H]2CCCN(C)C2)C1`, the ΔTm in assay [1] is 0.72 °C; in assay [2], -0.15 °C; in assay [3] it was 0.57 °C; in assay [4] it was 0.5 °C; in assay [5], -1.27 °C; in assay [6], 0.1 °C. Also, the ΔTm in assay [7] was 0.01 °C; in assay [8], -2.74 °C.

Regarding `CN(CCOc1ccc(-c2ccc3c(c2)OCO3)cc1C(C)(C)C)CC(=O)O`, the ΔTm in assay [1] was 0.97 °C; in assay [2], -3.79 °C; in assay [3], -0.18 °C; in assay [4], -0.21 °C; in assay [5], -0.2 °C; in assay [6], 0.46 °C. In addition, the figures for the shift in melting temperature (ΔTm) in assay [7] and in assay [8] were -0.74 °C and -0.19 °C, respectively.

Consider `Cn1nc2c(=O)n(CC3(O)CCN(C(=O)C[C@H](c4ccccc4)C(F)(F)F)CC3)cnc2c1-c1ccc(CN)cc1`, for which the shift in melting temperature (ΔTm) was 0.68 °C in assay [1]; -2.51 °C in assay [2]; 0.12 °C in assay [3]; -0.82 °C in assay [4]; -0.57 °C in assay [5]; 0.17 °C in assay [6]. The figures for the ΔTm in assay [7] and in assay [8] were -1.86 °C and -0.47 °C, respectively.

Regarding `NC(=S)c1cccc(-c2cn(C3CCN(S(=O)(=O)C(F)(F)F)CC3)c3cc(CNC(=O)C4CNC4)ccc23)c1`, the ΔTm in assay [1] is 0.61 °C; in assay [2] it was -0.14 °C; in assay [3] it was 1.5 °C; in assay [4], -0.09 °C; in assay [5] it was -0.8 °C; in assay [6], 0.28 °C. For the same molecule, the ΔTm in assay [7] is -1.57 °C; in assay [8], 0 °C.

Turning to `C[C@@H]1OC(=O)NN=C1c1ccc(-c2ccc(F)cc2)c(C(F)(F)F)c1`, the thermal shift (ΔTm) in assay [1] was -1.46 °C; in assay [2], -3.44 °C; in assay [3], -0.76 °C; in assay [4], -0.33 °C; in assay [5], -7.28 °C; in assay [6] it was -0.02 °C. The ΔTm in assay [7] is -7.3 °C; in assay [8], -0.48 °C.

Values taken from ChEMBL document CHEMBL5724796, “Tm Shift (DSF) assay results for EUbOPEN Chemogenomics Library” (2024).
